Source: PubChem BioAssay (National Center for Advancing Translational Sciences (NCATS))
Hits are enriched below; roughly 19% of the tested compounds scored in any of these assays.
IL-1B inflam inh – inflammasome signaling inhibition, IL-1 beta readout. THP-1 LPS/ATP IL-1B secretion, AlphaLISA, 16 h; hits give low values. activity change, % at 57.5 µM. 360,000 compounds, 4.7% hits. AID 743279; in the data active = activity change below about -50%; inconclusive = mostly about -30% to -49%; note: % is set by controls: 0 for no effect and ±100 for the full control effect
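THP-1 cells pretreated 1 hr with compounds (up to 57.5 uM final), then stimulated with LPS (250 ng/mL final) plus ATP (1.25 mM final); secreted IL-1B measured by AlphaLISA after 16 hr, decreased signal indicating inhibition.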
HepG2 tox – kills HepG2 cells in TGF-b inhibitor counter-screen | Potency, µM (top dose mostly 46.1 µM), for the others: top-dose activity change, negative = cytotoxicity, hits mostly cytotoxic | 410,000 compounds, 0.76% hits | HepG2 CAGA-GFP viability, ATP luminescence, 18 h | AID 588856; note: potency is the fitted concentration of half-maximal effect
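CellTiter-Glo luminescence gave cytotoxicity after 18 hours at 37 degrees C. The cells were HepG2 CAGA-GFP in 1% FBS DMEM, stimulated with 500 pg/mL TGF-beta after compound addition. %Activity was normalised to no-cell wells (complete cell-killing) and DMSO (no toxicity), and curves were fitted and classified.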
TGFb inhibitor – blocks TGF-b signaling; 410,000 compounds, 1.2% hits; Potency, µM (doses to about 46.1 µM), for the others: at the highest dose activity, negative = inhibition, hits mostly inhibitors; HepG2 CAGA-GFP TGF-b/SMAD3 reporter, GFP fluorescence, 18 h; TGF-beta stimulated, 500 pg/mL final; note: potency is the fitted concentration of half-maximal effect; % is set by controls: 0 for no effect and ±100 for the full control effect; nearly all actives have a fitted effect of over 65% in size
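Inhibition was scored as loss of TGF-beta-induced (500 pg/mL final, 18 hours, 37 degrees C) GFP in HEPG2 cells carrying a CAGA-GFP reporter, in DMEM with 1% FBS. Well GFP was summed per cell; Activity was normalised to unstimulated and stimulated DMSO wells, then concentration-response fitting.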
DT40 TDP1 no CPT – qHTS for Inhibitors of human tyrosyl-DNA phosphodiesterase 1 (TDP1): qHTS in cells in absence of CPT; Potency, µM (highest dose often 46.2 µM), for the others: at the top dose activity change, negative = growth inhibition, actives largely listed as inhibitors; 420,000 compounds, 15% hits; DT40 Tdp1-/- hTDP1 cells, no CPT, ATP luminescence, 48 h; note: potency is the fitted concentration of half-maximal effect; % is set by controls: 0 for no effect and ±100 for the full control effect; nearly all actives have a fitted effect of over 55% in size
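Stably hTDP1-transfected Tdp1-null chicken DT40 cells were treated with library compounds minus camptothecin and grown for at least 48 hr at 37 °C, after which cellular ATP was quantified by luminescence.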
TDP1 block – inhibitors of human tyrosyl-DNA phosphodiesterase TDP1 | AID 485290 | recombinant TDP1, AlphaScreen DNA substrate cleavage | 350,000 compounds, 0.28% hits | Potency, µM (doses to about 130 µM), inactives show top-dose activity change, negative = inhibition, usual class: inhibitors; note: potency is the fitted concentration of half-maximal effect; % is set by controls: 0 for no effect and ±100 for the full control effect; nearly all actives have a fitted effect of over 40% in size
Target sequence (Q9NUW8 whole entry, looked up): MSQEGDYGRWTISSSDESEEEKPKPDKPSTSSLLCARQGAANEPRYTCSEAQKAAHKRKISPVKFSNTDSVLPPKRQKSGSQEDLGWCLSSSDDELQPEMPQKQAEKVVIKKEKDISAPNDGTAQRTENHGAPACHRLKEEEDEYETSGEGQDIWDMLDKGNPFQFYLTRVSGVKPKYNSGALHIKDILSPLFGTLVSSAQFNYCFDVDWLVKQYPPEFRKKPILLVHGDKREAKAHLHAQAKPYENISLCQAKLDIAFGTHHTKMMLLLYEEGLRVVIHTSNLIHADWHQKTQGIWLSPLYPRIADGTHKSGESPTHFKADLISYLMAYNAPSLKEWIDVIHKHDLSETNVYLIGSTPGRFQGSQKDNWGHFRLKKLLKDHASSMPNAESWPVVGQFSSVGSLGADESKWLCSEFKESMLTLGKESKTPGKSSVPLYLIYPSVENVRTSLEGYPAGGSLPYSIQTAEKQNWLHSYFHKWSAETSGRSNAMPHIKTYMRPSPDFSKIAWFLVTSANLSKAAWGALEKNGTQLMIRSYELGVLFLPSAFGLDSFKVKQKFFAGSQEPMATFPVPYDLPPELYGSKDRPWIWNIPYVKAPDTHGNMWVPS
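Recombinant human Tdp1 (E. coli-expressed, 1 nM final) preincubated with compounds 15 min at room temperature, then 5'-biotin/3'-phosphotyrosine-FITC DNA substrate (15 nM final) added for 5 min. AlphaScreen beads (10 ug/ml final) added 10 min; cleavage lowers signal.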
DT40 TDP1 CPT – DT40-hTDP1 cell growth loss with CPT; chicken DT40 Tdp1-/-;hTDP1 cells + 20 nM CPT, ATP luminescence, 48 h; Potency, µM (top dose mostly 46.2 µM), inactives show top-dose activity change, negative = growth inhibition, usual class: inhibitors; 420,000 compounds, 12% hits; note: potency is the fitted concentration of half-maximal effect; % is set by controls: 0 for no effect and ±100 for the full control effect; nearly all actives have a fitted effect of over 55% in size
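Chicken DT40 Tdp1-/- cells stably complemented with human TDP1 were seeded at 400 cells/well in medium containing 20 nM camptothecin, exposed to pin-transferred compounds, and grown at 37 °C for at least 48 hr. Viability was read as ATP luminescence.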
Numbers without * were called inactive; ? = inconclusive; . = no result shown; ! = a repeat was not active; [ ] = another dose, or the depositor's remark. Unless noted, calls come from the whole dose curve; as a rule, active = well fitted curve in the direction sought with a large enough effect; inconclusive = small, poorly fitted or top-dose-only effect, or another doubt; inactive = no such curve, though single readings can be large; an effect the other way counts as inactive or inconclusive.

SMILES	IL-1B inflam inh	HepG2 tox	TGFb inhibitor	DT40 TDP1 no CPT	TDP1 block	DT40 TDP1 CPT
CCOc1ccc(N=Cc2c(O)n(-c3cc(C)cc(C)c3)c(=O)[nH]c2=O)cc1	1	-11%	1%	-8%	5%	-21%
O=C(CSc1nc2c([nH]c3ccccc32)c(=O)n1-c1ccccc1)c1ccccc1	.	-16%	-5%	?	-1%	?
O=C1NC(=O)N(c2ccc3c(c2)OCO3)C(=O)/C1=C\c1ccc(-c2ccccc2C(=O)O)o1	-4	3%	-7%	8%	11µM*	9%
COC(=O)C1=C(c2ccc(Cl)c(C(F)(F)F)c2)C[C@@H]2CC[C@H]1N2C(=O)NCCCOC(C)C	-13	-11%	-18%	13µM*	0%	26µM*
CC12CCC(=O)C=C1CC(N1CC1)C1C2CCC2(C)C(O)CCC12 (stereo not drawn)	-3	2%	6%	2.6µM*	.	1.8µM*
O[C@H]1C[C@H](c2ccccc2)N(CC2CCCCC2)C[C@@H]1n1cc(-c2ccc(F)cc2)nn1	17	-12%	-2%	15µM*	.	23µM*
CC[C@@H](O)C[C@H]1CCC[C@@]2(C[C@@H]3OC(=O)/C=C/[C@@](C)(O)[C@@H](O)[C@H](C)[C@@H](O)[C@H](OC4CCC(N(C)C)C(C)O4)[C@@H](O)[C@](C)(O)CCCCC/C=C/[C@@H]4CC(C)(C)O[C@@]4(O)C[C@H](O2)[C@H]3C)O1 (stereo partly drawn)	-56*	-19%	-67%	0.15µM*	.	0.016µM*
CC1Cc2ccccc2CN1 (stereo not drawn)	.	2%	-8%	5%	.	-5%
CCCCCCCCCCCCCCCC[n+]1ccccc1	-92*!	20µM*!	16µM*	0.33µM*	3%	0.65µM*
COc1ccc(OC(=O)Nc2ccc([N+](=O)[O-])cc2OC)cc1	-4	-17%	-22%	?	-1%	-29%
NC1C=CC=C(C(=O)O)C1 (stereo not drawn)	-15	-4%	4%	-1%	4µM*!	-4%
COc1c(C)cc(C(=O)C2CCCN(Cc3cccc(O)c3)C2)cc1C (stereo not drawn)	24	-34%	-2%	?	.	?
COc1ccc(NC(=O)CCn2cc(C)c3ccccc32)cc1	-27	-25%	?	?	.	-23%
CCC(Oc1ccc(Cl)cc1)C(=O)OC1CC2CCC(C1)N2C (stereo not drawn)	.	.	.	10µM*	7%	13µM*
COC(=O)C1=C(c2cc3ccccc3o2)C[C@@H]2CC[C@H]1N2C(=O)N1CCCC1	-7	-21%	?	16µM*	.	?
COC(=O)C1=C(c2cccc(OCc3ccccc3)c2)C[C@@H]2CC[C@H]1N2C(=O)NCCN1CCOCC1	-13	-4%	0%	?	1%	16µM*
CCCC12CN3CC(C)(CN(C1)C3c1c(C)[nH]c(=O)[nH]c1=O)C2=O (stereo not drawn)	.	-2%	28%	-23%	2%	-3%
C[C@@H]1C[C@@H](O)[C@@]2(O)[C@]13CC(=O)OC[C@]2(C)[C@@](C)(O)C(=O)C3	.	.	.	-20%[9.04 µM]	3%	-22%[9.04 µM]
CC(=O)c1c(C)n(Cc2ccccc2)c2ccc(O)cc12	-29	-21%	1%	18µM*	.	16µM*
O=[N+]([O-])c1cc(F)c(N2CCCCCC2)cc1N1CCNCC1	-8	5%	1%	?	0%	16µM*
CCN(CC)c1ccc(N=Cc2c(O)n(-c3ccccc3)c(=O)[nH]c2=O)cc1	35	-48%	?	?	3%	?
O=C1CCO1	.	.	.	4%	-10%[56.1 µM]	5%
Cc1ccc(N2CCN(C(=O)c3cn(CC4CCCCC4)nn3)C(C)C2)cc1 (stereo not drawn)	-5	-4%	?	?	.	18µM*
CC1(C)C(O)CC(O)[C@]2(C)C1CC(=O)[C@]1(C)C2CC[C@@]2(C)C(c3ccoc3)OC(=O)C3OC321 (stereo partly drawn)	.	.	.	-8%	11%	?
COC(=O)C1=C(c2ccc(S(C)(=O)=O)cc2)C[C@@H]2CC[C@H]1N2C(=O)NCC1CC1	2	-10%	0%	.	.	-11%
O=C(O)CCCO	.	.	.	-22%[92.5 µM]	.	16%[92.5 µM]
C[C@@H]1CCCCO[C@H](CN(C)Cc2ccccc2)[C@@H](C)CN([C@H](C)CO)C(=O)c2cc(NC(=O)c3ccccc3)ccc2O1	-17	-35%	-27%	18µM*	.	?
C[N+](C)(C)CC1CCCC(C[N+](C)(C)C)C1=O (stereo not drawn)	-23	-84%	13µM*	0.058µM*	.	0.041µM*
CC(C)N1C(=O)/C(=C/C=C/c2ccco2)C(=O)N(Cc2ccco2)C1=O	-106*	-29%	13%	15µM*	6%	16µM*
O=C1NC(=O)N(Cc2ccco2)C(=O)/C1=C/c1ccc(-c2cccc([N+](=O)[O-])c2)o1	?	-10%	-15%	?	.	18µM*
